Test results as given in PubChem BioAssay (NCI).
About 83,000 compounds went through this panel and 20% of them were active in at least one assay; those are over-represented in the sample as a whole.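 Cells were grown in 96-well plates and exposed to the test compound at a single concentration for 48 hours; results are reported as percent growth, with values below 10 considered active.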 Values without a mark were called inactive. Calls of active or inactive are those of the source.

Tests used:
Experiment in all cases: NCI-60 one-dose screen, 48 h (100 = growth as untreated, 0 = no growth, -100 = all killed)
Settings in all cases: 10 µM unless noted
SR leukemia = system: SR leukemia
OVCAR-8 ovarian = system: OVCAR-8 ovarian
OVCAR-5 ovarian = system: OVCAR-5 ovarian
OVCAR-4 ovarian = system: OVCAR-4 ovarian
SK-OV-3 ovarian = system: SK-OV-3 ovarian
IGROV1 ovarian = system: IGROV1 ovarian
HS 578T breast = system: HS 578T breast
NCI/ADR-RES ovarian = system: NCI/ADR-RES ovarian
OVCAR-3 ovarian = system: OVCAR-3 ovarian

| Compound | growth (SR leukemia) | growth (OVCAR-8 ovarian) | growth (OVCAR-5 ovarian) | growth (OVCAR-4 ovarian) | growth (SK-OV-3 ovarian) | growth (IGROV1 ovarian) | growth (HS 578T breast) [%] | growth (NCI/ADR-RES ovarian) | growth (OVCAR-3 ovarian) |
| --- | --- | --- | --- | --- | --- | --- | --- | --- | --- |
| C/C(=N\NC(N)=S)c1nnn(-c2ccc([N+](=O)[O-])cc2)c1C | 110% | 98.6% | 98.7% | 108% | 104% | 100% | 96.3 | 98.8% | – |
| C#Cc1nc(/C=C/CCCCCCC(=O)NO)cs1 | -39.9% (active) | 31.8% | 59.3% | 47.2% | 88.8% | -80.3% (active) | 80 | 24.9% | – |
| Cc1c(C(=O)/C=C/c2ccc(Cl)cc2)nnn1-c1ccc2oc(=O)ccc2c1 | 91% | 99.4% | 97.9% | 105% | 106% | 102% | 109 | 88.4% | – |
| Cc1ccc(S(=O)(=O)c2nc(-c3ccc(F)cc3)oc2S(C)(=O)=O)cc1 | 8.12% (active) | 86.9% | 95.2% | 92.1% | 100% | 45.2% | 90.6 | 92% | – |
| C/C(=N\NC(=O)Nc1ccccc1)c1nnn(-c2ccc([N+](=O)[O-])cc2)c1C | 100% | 102% | 112% | – | 109% | 112% | 116 | 102% | – |
| CN1CCN(c2ccc(Nc3nc(NCCCNS(=O)(=O)c4ccc(Cl)cc4)c4sccc4n3)cc2)CC1 | 5.77% (active) | 17% | 39.5% | -0.0486% (active) | 54.1% | 25.9% | 20.2 | 47.7% | -6.9% (active) |
| COc1cccc2c1C=CC1(O2)Oc2cccc(OC)c2C=C1C (configuration not stated) | 12.8% | 23.5% | 29.6% | 85.3% | 65.5% | 27.9% | 20.8 | 4.87% (active) | – |
| CN(C)CC(=O)Nc1nc(-c2cccc(NS(=O)(=O)c3cccc4c(N(C)C)cccc34)c2)cs1 | 74.9% | 82.6% | 105% | 87.1% | 107% | 90.7% | 90.6 | 76.8% | – |
| CC(C)=CCC[C@](C)(O)[C@H]1CC[C@]2(C)[C@@H]1CC[C@@H]1[C@@]3(C)CC[C@H](N)C(C)(C)[C@@H]3CC[C@]12C | -24.4% (active) | 98.1% | 108% | 97.5% | 104% | 93.3% | 94.6 | 88.9% | 107% |
| O=C(CCCCCCNC(=O)C(O)(O)C(F)(F)F)Nc1ccc(-c2ccccc2)cc1 | 2.65% (active) | 6.81% (active) | 9.32% (active) | 36.6% | -22.6% (active) | 14.3% | 33.8 | 7.74% (active) | -16.6% (active) |
| CCc1cc(OC(=O)N2CCC(N3CCCCC3)CC2)ccc1Nc1cc(-c2ccc(-n3cccn3)cc2)[nH]n1 | -9.25% (active) | 86.2% | 87.4% | – | 85.9% | 56.9% | 66.8 | 82.5% | – |
| Cc1ccc(CSC2=C(Cl)CN(c3ccc(Cl)cc3)C2=O)cc1 | 74.1% | 105% | 106% | 107% | 117% | 115% | 107 | 103% | – |
